# Measurements as given in PubChem BioAssay.
# Several values for one entry are separate records, joined by “and”; a condition that tells them apart may be missing. Equal values may be shown once. Inconclusive results are not listed. For some assays here: Entries with a potency or affinity are not part of this list. Activity calls are given as the source filed them. Unless noted, no rule for the calls is given here.
# Key:
# [1] = human astrocyte viability loss, single and combined drugs, cytotoxicity control for chromothriptic childhood tumor combination screen, cell-based, BGB or cisplatin IC20 combos (AID 1671460; in the data active = inhibition above about 80%;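 also: cells exposed to compounds for 96 hours before viability readout; 0% = vehicle and 100% = killing control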); conditions: Human astrocytes, drug combinations, stronger effect = higher value
# [2] = hESC survival regulators, cell-based (AID 493140); conditions: human embryonic stem cell survival screen; stronger effect = higher value;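 also: cells exposed to compounds for four days before counting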
# [3] = Cy5 fluorescence interference with SSB-bound oligo, artefact control for HCV NS3 helicase inhibitor project, biochemical, NIH Clinical Collection, E. coli SSB (AID 743268)
# [4] = system: Hepatitis C virus NS3 helicase; test: HCV NS3 helicase inhibitors, primary screen, biochemical, fluorescence polarization, NIH Clinical Collection (AID 743270); conditions: NS3 helicase binding to Cy5-dT15 DNA, stronger effect = higher value, concentration not given here
# [5] = target: Single-stranded DNA-binding protein (Escherichia coli (strain K12)) (UniProt P0AGE0); test: E. coli SSB displacement from DNA, counter-screen for HCV NS3 helicase inhibitor project, biochemical, fluorescence polarization, NIH Clinical Collection (AID 743271; in the data active = inhibition above about 28%); conditions: stronger effect = higher value, concentration not given here
# [6] = fluorescence interference in NS3h assay format, artefact control for HCV NS3 helicase inhibitor project, biochemical, NIH Clinical Collection (AID 743272); conditions: fluorescence interference counterscreen, stronger effect = lower value;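 also: HCV NS3 helicase with a Cy5 labelled single stranded DNA probe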
# [7] = target: Mitogen-activated protein kinase 7 (Homo sapiens) (UniProt Q13164); test: ERK5 transactivation activators in reporter cells, primary screen, cell-based, HTS (AID 1508626;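 active = luciferase signal above three times the same-plate solvent-only control wells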;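 also: luciferase driven by Gal4-ERK5 fusion binding five Gal4 sites before minimal TATA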); conditions: HeLa Gal4-ERK5 transactivation, 18 h, at 5 µM, stronger effect = higher value
# Mitogen-activated protein kinase 7 (Homo sapiens), sequence (Q13164 whole entry, looked up, the tested form may be a part): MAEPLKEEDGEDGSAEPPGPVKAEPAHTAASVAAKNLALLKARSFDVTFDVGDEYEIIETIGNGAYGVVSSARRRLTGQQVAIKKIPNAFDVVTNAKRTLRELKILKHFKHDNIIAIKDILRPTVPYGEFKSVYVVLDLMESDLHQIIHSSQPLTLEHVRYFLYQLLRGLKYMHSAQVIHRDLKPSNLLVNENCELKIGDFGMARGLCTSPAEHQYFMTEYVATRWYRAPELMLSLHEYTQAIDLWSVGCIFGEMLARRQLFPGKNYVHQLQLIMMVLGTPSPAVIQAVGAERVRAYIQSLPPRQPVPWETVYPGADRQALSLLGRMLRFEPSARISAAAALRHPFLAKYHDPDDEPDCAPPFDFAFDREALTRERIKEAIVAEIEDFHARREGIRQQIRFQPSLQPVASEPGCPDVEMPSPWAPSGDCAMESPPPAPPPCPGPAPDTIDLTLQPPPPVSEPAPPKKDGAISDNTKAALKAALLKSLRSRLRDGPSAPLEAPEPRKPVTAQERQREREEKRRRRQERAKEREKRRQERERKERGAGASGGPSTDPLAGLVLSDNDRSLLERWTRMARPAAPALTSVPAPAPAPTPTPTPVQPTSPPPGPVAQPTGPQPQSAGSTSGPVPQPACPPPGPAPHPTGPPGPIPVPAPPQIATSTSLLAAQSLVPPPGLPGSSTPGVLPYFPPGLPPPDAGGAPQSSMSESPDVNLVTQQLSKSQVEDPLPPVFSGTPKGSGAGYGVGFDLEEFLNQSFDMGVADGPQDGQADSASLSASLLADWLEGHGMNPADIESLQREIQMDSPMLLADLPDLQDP
# [8] = target: ATP-dependent translocase ABCB1 (Homo sapiens) (UniProt P08183); test: MDR1 (ABCB1) efflux transporter inhibition, cell-based (AID 377; in the data active = fluorescence slope change above about 50%); conditions: MDR1-expressing cells, fluorescent substrate accumulation slope; stronger effect = higher value; concentration not given here
# ATP-dependent translocase ABCB1 (Homo sapiens), sequence (P08183 whole entry, looked up): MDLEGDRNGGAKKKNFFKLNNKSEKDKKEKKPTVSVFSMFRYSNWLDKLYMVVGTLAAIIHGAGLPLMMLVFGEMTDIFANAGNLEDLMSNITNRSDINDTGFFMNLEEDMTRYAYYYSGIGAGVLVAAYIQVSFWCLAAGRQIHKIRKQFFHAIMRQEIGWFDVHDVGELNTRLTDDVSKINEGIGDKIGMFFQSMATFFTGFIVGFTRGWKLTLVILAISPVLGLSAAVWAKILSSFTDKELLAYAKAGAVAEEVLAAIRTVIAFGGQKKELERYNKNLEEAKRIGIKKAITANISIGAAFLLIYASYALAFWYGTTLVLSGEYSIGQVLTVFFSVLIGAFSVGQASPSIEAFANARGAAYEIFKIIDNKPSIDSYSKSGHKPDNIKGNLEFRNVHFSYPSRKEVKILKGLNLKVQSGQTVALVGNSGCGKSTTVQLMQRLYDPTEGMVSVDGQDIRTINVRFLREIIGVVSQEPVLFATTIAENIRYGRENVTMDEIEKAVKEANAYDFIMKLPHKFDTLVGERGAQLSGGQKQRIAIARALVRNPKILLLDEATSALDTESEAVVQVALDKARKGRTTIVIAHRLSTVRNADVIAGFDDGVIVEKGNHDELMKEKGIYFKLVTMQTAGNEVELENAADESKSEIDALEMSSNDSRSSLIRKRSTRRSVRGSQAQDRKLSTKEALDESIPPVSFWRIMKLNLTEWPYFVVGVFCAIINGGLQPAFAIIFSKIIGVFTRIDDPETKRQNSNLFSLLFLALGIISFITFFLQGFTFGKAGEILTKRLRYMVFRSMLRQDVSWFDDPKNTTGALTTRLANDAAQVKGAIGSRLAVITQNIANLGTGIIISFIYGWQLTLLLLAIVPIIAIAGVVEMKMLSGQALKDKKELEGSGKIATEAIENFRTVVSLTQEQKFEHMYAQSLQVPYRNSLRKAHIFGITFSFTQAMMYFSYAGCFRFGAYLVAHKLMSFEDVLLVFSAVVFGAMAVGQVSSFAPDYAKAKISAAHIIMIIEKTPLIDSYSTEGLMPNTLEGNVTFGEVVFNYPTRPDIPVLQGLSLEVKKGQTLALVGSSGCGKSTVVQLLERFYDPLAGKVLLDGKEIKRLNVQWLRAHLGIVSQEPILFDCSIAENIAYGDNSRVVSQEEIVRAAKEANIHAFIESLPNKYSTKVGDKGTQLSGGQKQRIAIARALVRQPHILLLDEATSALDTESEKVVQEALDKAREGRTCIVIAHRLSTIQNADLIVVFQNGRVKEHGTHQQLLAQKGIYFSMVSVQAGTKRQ
# [9] = polyglutamine-triggered caspase-3 activation inhibitors, cell-based (AID 1583); conditions: polyglutamine-induced caspase-3 activation, cell assay; stronger effect = higher value;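 tested at 10 µM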
# [10] = suppressors of polyQ aggregation in yeast, 75Q-TubU reporter (AID 1593); conditions: Yeast 75Q polyglutamine aggregation reporter
# [11] = rescue of polyQ-huntingtin neuronal dysfunction in worms, whole organism, C. elegans mechanosensory neurons, N-terminal huntingtin (AID 1599); conditions: touch response, stronger effect = higher value
# [12] = inhibitors of mitochondrial cytochrome c release, biochemical, purified mitochondria (AID 1603); conditions: stronger effect = lower value;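 also: mouse liver mitochondria challenged with calcium chloride; signal normalized to the plate average as 100%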
# [13] = inhibitors of polyQ protein aggregation (AID 1604); conditions: polyglutamine-induced protein aggregation inhibition assay; stronger effect = higher value; tested at 2.5 µM
# [14] = enhancers of glutamate uptake in motor neurons, MN-1 cell line (AID 1612); conditions: MN-1 motor neuron cells, stronger effect = higher value;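 also: tested at 1 µM final; 0% = mean of DMSO vehicle wells on each plate; positive means more glutamate uptake than control and negative means less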
# [15] = reducers of polyQ inclusions in PC12 cells, cell-based, NGF-treated PC12, GFPQ80 (AID 1614); conditions: PC12 NGF-treated GFP-polyQ80 inclusion reduction;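 also: lower means fewer inclusions and 0 means no inclusions at all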
# [16] = suppressors of polyglutamine aggregation in yeast, 75Q-TubH (AID 1616); conditions: S. cerevisiae 75Q-TubH polyglutamine aggregation suppression; stronger effect = higher value
# [17] = kinase inhibitors against Plasmodium liver-stage infection, cell-based, known kinase inhibitor set, luminescence, hepatoma host viability (AID 624392); conditions: Plasmodium liver stage in hepatoma cells, luciferase luminescence, concentration not given here; liver cell % of control: measured here: host liver cell viability; parasite % of control: stronger effect = lower value;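 also: infected cells incubated roughly two days before readout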
# [18] = measured here: combo with BGB IC20, at 0.5 µM
# [19] = measured here: combo with cisplatin IC20, at 0.5 µM
structure (smiles),measurement,setting,value
CCOC(=O)NCCCC(=O)NCCc1ccccc1,inhibition,[1]; at 0.5 µM,6.08% (inactive) and 5.44% (inactive)
same,inhibition,[1]; [18],1.7% and -5.49%
same,inhibition,[1]; [19],7.7% and 23%
O=C(NCC1(c2nc(-c3ccccc3)cs2)CCOCC1)c1cccc(-c2noc(C(F)(F)F)n2)c1,inhibition,[1]; at 0.5 µM,-27.1% (inactive) and -7.2% (inactive)
same,inhibition,[1]; [18],-8.11% and -1.8%
same,inhibition,[1]; [19],-58.3% and -12.6%
C[C@]12CC[C@@H]3c4ccc(OS(=O)(=O)O)cc4CC[C@H]3[C@@H]1CCC2=O,survival,[2],5.67 (inactive)
same,fluorescence ratio,[3],1.03 (inactive)
same,inhibition,[4],-1.09% (inactive)
same,inhibition,[5],-2.76% (inactive)
same,fluorescence ratio,[6],1.01 (inactive)
same,luciferase signal,[7],76 AU (inactive)
CO[C@H]1C[C@H](O[C@H]2[C@H](C)[C@@H](O[C@@H]3O[C@H](C)C[C@H](N(C)C)[C@H]3OC(C)=O)[C@@H](C)C[C@@]3(CO3)C(=O)[C@H](C)[C@@H](OC(C)=O)[C@@H](C)[C@@H](C)OC(=O)[C@@H]2C)O[C@@H](C)[C@@H]1OC(C)=O,luciferase signal,[7],232 AU (inactive)
NCc1ccccc1CC(=O)N[C@@H]1C(=O)N2C(C(=O)O)=C(CSc3nnnn3CC(=O)O)CS[C@H]12,survival,[2],7.42 (inactive)
CO[C@@]1(NC(=O)C2SC(=C(C(N)=O)C(=O)O)S2)C(=O)N2C(C(=O)O)=C(CSc3nnnn3C)CS[C@@H]21 (stereo not given in full),survival,[2],11.4 (inactive)
C[C@@H]1CCC[C@H](C)N1NC(=O)c1ccc(Cl)c(S(N)(=O)=O)c1,fluorescence slope change,[8],11.3% (inactive)
same,luciferase signal,[7],100 AU (inactive)
CC(C)[N+]1(C)[C@@H]2CC[C@H]1CC(OC(=O)C(CO)c1ccccc1)C2 (stereo not given in full),fluorescence slope change,[8],52.9% (active)
same,luciferase signal,[7],44 AU (inactive)
NC[C@H]1O[C@H](O[C@H]2[C@H](O)[C@@H](O[C@H]3O[C@H](CO)[C@@H](O)[C@H](N)[C@H]3O)[C@H](N)C[C@@H]2N)[C@H](O)[C@@H](O)[C@@H]1O,inhibition,[9],5.91%
same,score,[10],1.82
same,rescue above control,[11],-8.71
same,cytochrome c release ratio,[12],1
same,inhibition of aggregation,[13],28.5%
same,glutamate uptake change,[14],2.43%
same,inclusion score,[15],2
same,aggregation suppression score,[16],1.68
same,luciferase signal,[7],40 AU (inactive)
Cc1ccc(NC(=O)c2ccc(CN3CCN(C)CC3)cc2)cc1Nc1nc(-c2cccnc2)cs1,liver cell % of control,[17],46.6% and 78.6% and 98.8%
same,parasite % of control,[17],29.5% (inactive) and 24.2% (inactive) and 36% (inactive)
CC1(C)S[C@@H]2[C@H](NC(=O)[C@H](NC(=O)N3CCNC3=O)c3ccccc3)C(=O)N2[C@H]1C(=O)O,luciferase signal,[7],60 AU (inactive)
C[C@@]1(c2nc3c(C(N)=O)cccc3[nH]2)CCCN1,inhibition,[1]; at 0.5 µM,-5.3% (inactive) and -11.3% (inactive)
same,inhibition,[1]; [18],-6.99% and -18.5%
same,inhibition,[1]; [19],-13.8% and -3.66%
CCOC(=O)O[C@]1(C(=O)COC(=O)CC)CC[C@H]2[C@@H]3CCC4=CC(=O)C=C[C@]4(C)[C@H]3[C@@H](O)C[C@@]21C,survival,[2],5.17 (inactive)
